# An excerpt weighted towards active compounds, which were near 3.1% of everything screened.
# Autofluor counter: flagged as autofluorescent in microsphere protease counterscreen; compound autofluorescence counterscreen, microsphere flow cytometry; stronger effect = higher value; fluorescence intensity (test concentration not listed); actives 3.1% (n = 360,000); AID 624483; in the data active means fluorescence intensity above about 16000; inconclusive means no clear call, values can overlap the other calls
# Anthrax LF inh2: inhibitors of Bacillus anthracis lethal factor protease | P15917 | multiplex microsphere protease cleavage assay, LF | inhibition, % at 10 µM | actives 0.12% (n = 360,000) | AID 588501; further: plate controls were buffer without enzyme for full effect and enzyme alone for no effect
# BoNT-A LC inh2: inhibitors of Botulinum neurotoxin A light chain protease | inhibition, % at 10 µM | AID 588499 | actives 0.17% (n = 360,000) | multiplex microsphere protease substrate cleavage, flow cytometry; further: plate controls were buffer without enzyme for full effect and enzyme alone for no effect
# SSB-PriA inh: blocks PriA binding to SSB C-terminal tail | AlphaScreen SSBct-PriA binding, biotinylated peptide | inhibition, % at 33 µM | actives 0.6% (n = 430,000) | AID 1272365; in the data active means inhibition mostly above about 37%, no sharp cut-off; inactive means mostly below about 20%;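 further: plate controls were negative control peptide for no effect and reference peptide for full effect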
# BoNT-F LC inh: blocks Botulinum neurotoxin F light chain protease | Multiplex microsphere protease cleavage assay, flow cytometry | inhibition, % at 10 µM | actives 0.22% (n = 360,000); in the data active means inhibition above about 35%, passing the limit was not always enough; inconclusive means no clear call, values can overlap the other calls; further: plate controls were buffer without enzyme for full effect and enzyme alone for no effect
# * marks the source's active call; other numbers are inactive results; ? = inconclusive; . = no result given; ! = not confirmed by another sample. Unless noted, no stated cut-off is given here; in the data, active means inhibition above about 30%; inconclusive means no clear call, values can overlap the other calls; inactive means below that.
SMILES,Autofluor counter,Anthrax LF inh2,BoNT-A LC inh2,SSB-PriA inh,BoNT-F LC inh
Cc1cc(C)c2nc(N(CCCN(C)C)C(=O)c3ccc(S(=O)(=O)N4CCCCCC4)cc3)sc2c1,4561,-2.3,1.6,36.0*!,-4.0
Cc1csc(NC(=O)CSc2ncc(-c3ccccc3)[nH]2)n1,9306,-7.2,-0.6,42.0*!,-4.0
CCCCC(=O)NC(NC(=S)N1CCOCC1)C(Cl)(Cl)Cl (stereo not given),23068*,-2.4,?,-17.7,1.7
O=C1c2ccccc2C(=Nc2ccccc2)C1c1cccc(Br)c1 (stereo not given),21729*,-9.9,0.8,9.8,-2.5
CCOc1ccccc1NC(=O)C(=O)NC[C@@H](c1cccs1)N1CCc2ccccc21,.,.,.,-8.0,.
O=C(O)CSc1nnc(-c2ccc3c(c2)OCO3)o1,16221*,0.8,1.0,-13.2,-1.5
O=C(COc1ccc(Cl)cc1)NCC(c1ccsc1)N1CCCCCC1 (stereo not given),.,.,.,-10.0,.
COc1ccc(CCNc2nc(-c3cnccn3)cs2)cc1OC,.,.,.,16.3,.
O=C(CSc1nc2cc(Cl)ccc2s1)c1cc2ccccc2o1,19577*,7.2,3.3,-5.7,-1.0
CSC(=S)NN=C(C)c1cccc(C)n1,3935,24.8,11.0,55.3*,33.6
COc1ccccc1C(=O)N1CCC(C(=O)c2ccc(F)cc2)CC1,19021*,-20.7,4.5,-2.4,2.7
O=C(CSc1nnnn1-c1cccc2ccccc12)Nc1ccc(N2CCOCC2)c(Cl)c1,16201*,-6.7,-0.3,-12.8,0.8
COc1ccc(NC(=O)N2c3ccccc3C(C)=CC2(C)C)cc1,2707,0.2,-0.1,11.3,-2.7
CCOc1ccc(-n2c(N3CCOCC3)nc3cc(C(=O)OC)ccc3c2=O)cc1,.,.,.,-2.0,.
COc1ccc(OC)c(Nc2nc(CC(=O)Nc3cccc(C)c3C)cs2)c1,.,.,.,24.0*,.
COc1ccccc1N1CCN(C(=O)c2cc(-c3ccc(C)cc3)on2)CC1,6118,6.2,0.2,3.9,6.9
C=CCn1c(SCC(=O)Nc2cc(C)nn2-c2ccccc2)nnc1C1CCCCC1,23513*,-3.1,?,-14.1,-5.1
O=C(NCc1cccs1)c1nn2cccnc2c1Cl,2927,-6.1,-0.1,-14.6,-3.0
CC1CCCC(C)N1C(=O)C1CC(c2ccc(F)cc2)=NO1 (stereo not given),17330*,0.5,-2.7,-9.2,-3.8
C=Cc1ccc(CSc2n[nH]c(=O)c3cc(-c4ccco4)nn23)cc1,.,.,.,-15.0,.
CCOC(=O)CSc1nc2ccccc2c(=O)n1-c1ccc(C(=O)NCCOC)cc1,21747*,-3.9,0.4,-17.9,-1.2
FC(F)Oc1ccc(NC(=S)NCCCn2ccnc2)cc1,.,.,.,14.0,.
Cc1c(C2C(C#N)=C(N)N(c3ccccc3C#N)C3=C2C(=O)CCC3)cnn1C (stereo not given),2053,-1.4,-0.6,38.4*,-10.3
COc1cc(C(=O)Nc2ccc3c(c2)N(C(=O)C2CC2)CC3)cc(OC)c1OC,.,.,.,-10.0,.
O=C(O)c1nc[nH]c1C(=O)O,.,.,.,85.0*,.
SMILES,Autofluor counter,Anthrax LF inh2,BoNT-A LC inh2,SSB-PriA inh,BoNT-F LC inh
Cc1nc(OC(C)C)cc(N2CCN(C(=O)c3cccc4ccccc34)CC2)n1,.,.,.,0.0,.
CCc1ccc(NC(=O)Cn2cnc3c(=O)n(C)c(=O)n(C)c32)cc1,4216,2.7,0.6,6.5,3.9
CC1=NN(C(=O)c2ccccc2Cl)C(O)(c2cccnc2)C1 (stereo not given),4330,-8.5,1.3,-24.0,-3.8
COC(=O)c1cn(C(=O)c2ccc(C)cc2)c2ccccc12,2725,-1.8,-0.1,-8.0,-4.4
O=C(NCC1CCCO1)c1cnc(Cl)c(Cl)c1 (stereo not given),3554,32.1*,1.7,-6.5,13.9
CCOC(=O)c1nc(C)n(-c2cc(Cl)ccc2Cl)n1,19905*,-0.7,1.0,-11.5,2.1
Cc1cc(Br)ccc1NC(=O)CNC(=O)CSc1n[nH]c(N)n1,3808,-9.1,1.3,-1.3,40.0*
CCS(=O)(=O)NCCCN1CCN(c2ccccc2)CC1,.,.,.,-20.0,.
COc1cc2c3c(c1)-c1c(sn(-c4cc(OC)ccc4OC)c1=S)C(C)(C)N3C(=O)C2=O,21539*,-6.3,2.0,21.0,1.3
CCCN(CC(=O)Nc1ccccc1C)C(=O)c1ccc2ccccc2n1,5583,-6.5,1.7,-14.5,2.1
CC(=O)Nc1ccc(S(=O)(=O)Oc2ccc(N3C(=O)C4CCCCC4C3=O)cc2)cc1 (stereo not given),19304*,-6.2,?,-12.2,-1.1
O=C1CCC(=O)N1c1ccc(S(=O)(=O)NCc2cncc(-c3cccs3)c2)cc1,.,.,.,3.0,.
O=[N+]([O-])c1cccc(CNc2ccc3c(c2)CCC3)c1,9073,-2.9,0.2,69.2*,0.6
Cn1c(=O)c2c(nc(SCCCO)n2Cc2ccccc2Cl)n(C)c1=O,16181*,-2.0,0.9,-7.2,1.8
NC(=O)c1ccccc1N,3998,3.5,0.1,-5.6,4.4
COc1ccc2nc(N=Cc3c(C)[nH]n(-c4ccc(C)cc4C)c3=O)sc2c1,.,.,.,47.8*,.
CCn1nc(NC(=O)c2ccncc2)c2cc3ccc(C)cc3nc21,20719*,0.9,-2.6,0.0,-3.4
Cn1c(SCc2nc3ccccc3[nH]2)nnc1-c1cccs1,23403*,-1.3,?,4.3,0.5
O=C(Nc1nnc(COc2ccccc2)s1)C1CCN(S(=O)(=O)c2ccc(Cl)cc2)CC1,23493*,-3.2,0.5,-17.7,-0.4
C/C(=C\c1ccccc1)CN1CCN(c2ccccc2)CC1,21899*,-2.1,1.3,-26.5,-1.1
CCc1ccc(/C=N\n2cnnc2)cc1,3657,?,5.6,.,45.4*
Cc1nonc1OCC(C)(COc1nonc1C)NC(=O)c1ccccc1,21066*,0.6,3.3,2.2,7.1
COC(=O)C1CCN(C(=O)CCc2c(C)nn(-c3nc(C)cc(=O)[nH]3)c2C)CC1,.,.,.,-9.0,.
CCOC(=O)N1CCC(Nc2c(Nc3cccc(CC)c3)c(=O)c2=O)CC1,18932*,-12.2,2.1,3.4,-2.5
COc1ccccc1OCC(=O)Nc1ccncc1,3929,-8.5,3.1,-14.0,?
SMILES,Autofluor counter,Anthrax LF inh2,BoNT-A LC inh2,SSB-PriA inh,BoNT-F LC inh
Cc1ccc(NC(=O)N2CCCC2C(=O)NCCC2=CCCCC2)cc1 (stereo not given),18611*,-9.5,?,-5.5,5.7
Cn1c(-c2sccc2OCc2ccccc2)n[nH]c1=S,8487,-5.3,0.3,8.8,11.0
CS(=O)(=O)N1CCC(C(=O)Nc2nc(-c3ccc(Cl)s3)cs2)CC1,.,.,.,-6.0,.
COc1ccc(CN2CCN(c3ccccc3)CC2)c(C)c1C,23743*,-1.1,?,-4.1,-5.9
CCc1ccccc1N1CC(C(=O)O)CC1=O (stereo not given),2933,2.2,0.4,-13.0,9.1
COc1ccc(-n2nc(C(=O)NCC(=O)NCc3ccco3)c3ccccc3c2=O)cc1,5918,-1.7,-0.1,0.8,-3.6
COc1ccc(NC(=O)COC(=O)c2cc(OC)c(OC)cc2NC(=O)c2ccco2)cc1OC,21054*,-3.2,-0.4,-5.3,-2.5
CN(C)c1cccc(C(=O)NCC#CCN2CCc3ccccc3C2)c1,.,.,.,16.0,.
